Results on 30 sequences are retold here after the supplement of paper PMC12645437, “Orthogonal IMiD-Degron Pairs Induce Selective Protein Degradation in Cells” (ACS Chemical Biology, 2025).

The target in the assay is T1, CRBN, Q96SW2.
T1 chain: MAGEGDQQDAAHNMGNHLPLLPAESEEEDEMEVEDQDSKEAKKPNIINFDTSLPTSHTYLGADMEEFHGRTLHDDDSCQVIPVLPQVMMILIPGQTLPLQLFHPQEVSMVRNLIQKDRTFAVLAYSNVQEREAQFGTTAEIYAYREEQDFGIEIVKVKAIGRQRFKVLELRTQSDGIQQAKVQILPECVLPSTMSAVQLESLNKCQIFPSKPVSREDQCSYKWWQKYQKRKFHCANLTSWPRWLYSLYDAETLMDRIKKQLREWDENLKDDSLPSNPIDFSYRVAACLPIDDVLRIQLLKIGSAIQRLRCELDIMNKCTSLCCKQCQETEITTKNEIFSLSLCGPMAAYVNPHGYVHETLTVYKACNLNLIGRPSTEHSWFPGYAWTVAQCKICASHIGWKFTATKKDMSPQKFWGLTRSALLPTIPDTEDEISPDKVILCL
Kind of assay: log2 fold change of degron read counts, EGFP-low vs EGFP+ sorted cells (limma voom), compound-induced degradation; higher = more compound-induced degradation of the degron-EGFP fusion; degrons are variants of IKZF1/3 zinc finger 2; compound dose not given here. The conditions noted are these: Jurkat, 18 h.

[1] abbreviates: compound: compound 19 (5-tert-butyl-thalidomide).
[2] abbreviates: compound: compound 22 (5-morpholino-thalidomide).
The mark [3] stands for this setting: compound: compound 33 (diphenyl IMiD analogue).

Over roughly 8,300 sequences, “log2 fold change of degron read counts, EGFP-low vs EGFP+ sorted cells (limma voom), compound-induced degradation” has its median near -1.1; the highest 2% begin near 3.2. Shown is part of a subset that was picked to be rich in the highest values.
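Further: pooled lentiviral library of zinc finger degron-EGFP fusions in mCherry-positive Jurkat cells, FACS-sorted after compound exposure, with degron abundance counted by next-generation sequencing.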

Turning to FMCEVCGAVFTQKGNLLRHIKL [46F_47M_49E_50V_52G_53A_54V_55F_67L_, Q9UKT9], the “log2 fold change of degron read counts” value under setting [1] was -1.47, the “log2 fold change of degron read counts” value under setting [2] is -0.776, the “log2 fold change of degron read counts” value under setting [3] is 2.27 and the “log2 fold change of degron read counts” value (compound: thalidomide) is 0.961.
The matching figures for FECEVCGAVFTQKGNLLRHIKL [46F_47E_49E_50V_52G_53A_54V_55F_67L_, Q9UKT9]: -0.492, -0.885, 1.58 and 2.31.
The matching figures for FYCEVCGAVFTQKGNLLRHIKL [46F_47Y_49E_50V_52G_53A_54V_55F_67L_, Q9UKT9]: 3.58, 3.79, 2.82 and 0.689.
The matching figures for FVCDVCGADFTQKGNLLRHIKL [46F_47V_49D_50V_52G_53A_54D_55F_67L_, Q9UKT9]: -2.64, -1.98, -2.16 and -1.73.
Regarding FFCEICGATFTQKGNLLRHIKL [46F_47F_49E_50I_52G_53A_54T_55F_67L_, Q9UKT9], the “log2 fold change of degron read counts” value was 3.27 under setting [1], 3.8 under setting [2], 1.79 under setting [3] and 1.49 (compound: thalidomide).
The matching figures for FRCEICGATFTQKGNLLRHIKL [46F_47R_49E_50I_52G_53A_54T_55F_67L_, Q9UKT9]: -0.98, -0.654, 1.54 and 1.42.
On to FMCEICGATFTQKGNLLRHIKL [46F_47M_49E_50I_52G_53A_54T_55F_67L_, Q9UKT9], for which the “log2 fold change of degron read counts” value by setting is: under setting [1], -1.21; under setting [2], -0.67; under setting [3], 2.2; (compound: thalidomide) 1.15.
As to FLCEICGATFTQKGNLLRHIKL [46F_47L_49E_50I_52G_53A_54T_55F_67L_, Q9UKT9], the “log2 fold change of degron read counts” value is -1.3 under setting [1], -1.41 under setting [2], 0.852 under setting [3] and 1.8 (compound: thalidomide).
The matching figures for FACEICGATFTQKGNLLRHIKL [46F_47A_49E_50I_52G_53A_54T_55F_67L_, Q9UKT9]: 3.33, 2.04, 0.691 and 0.374.
The matching figures for FDCEICGATFTQKGNLLRHIKL [46F_47D_49E_50I_52G_53A_54T_55F_67L_, Q9UKT9]: 1.71, 0.141, 0.186 and 0.436.
On to FCCEICGATFTQKGNLLRHIKL [46F_47C_49E_50I_52G_53A_54T_55F_67L_, Q9UKT9], for which the “log2 fold change of degron read counts” value runs as follows: under setting [1], 2.13; under setting [2], 2.25; under setting [3], 2.55; (compound: thalidomide) 2.33.
For FSCEICGATFTQKGNLLRHIKL [46F_47S_49E_50I_52G_53A_54T_55F_67L_, Q9UKT9], the “log2 fold change of degron read counts” value reads like this: under setting [1], 2.83; under setting [2], 2.57; under setting [3], 1.79; (compound: thalidomide) 1.36.
Consider FTCEICGATFTQKGNLLRHIKL [46F_47T_49E_50I_52G_53A_54T_55F_67L_, Q9UKT9], for which the “log2 fold change of degron read counts” value worked out at 0.577 under setting [1], 2.27 under setting [2], 2.39 under setting [3] and 2.99 (compound: thalidomide).
Turning to FQCEICGATFTQKGNLLRHIKL [46F_47Q_49E_50I_52G_53A_54T_55F_67L_, Q9UKT9], the “log2 fold change of degron read counts” value by setting is: under setting [1], 0.665; under setting [2], 2.58; under setting [3], 2.4; (compound: thalidomide) 3.26.
Turning to FKCEICGATFTQKGNLLRHIKL [46F_47K_49E_50I_52G_53A_54T_55F_67L_, Q9UKT9], the “log2 fold change of degron read counts” value is, setting by setting: under setting [1], -1.26; under setting [2], -3.54; under setting [3], -2.61; (compound: thalidomide) -1.06.
On to FYCEICGATFTQKGNLLRHIKL [46F_47Y_49E_50I_52G_53A_54T_55F_67L_, Q9UKT9], for which the “log2 fold change of degron read counts” value runs as follows: under setting [1], 3.58; under setting [2], 4.05; under setting [3], 2.59; (compound: thalidomide) 1.19.
As for LNCNQCGFHCTQKGNLLRHIKL [46L_47N_49N_50Q_52G_53F_54H_55C_67L_, Q9UKT9], the “log2 fold change of degron read counts” value is, setting by setting: under setting [1], -1.47; under setting [2], -2.01; under setting [3], -1.68; (compound: thalidomide) -1.54.
In the case of FGCEICGRQFTQKGNLLRHIKL [46F_47G_49E_50I_52G_53R_54Q_55F_67L_, Q9UKT9], the “log2 fold change of degron read counts” value is -0.21 under setting [1], -0.999 under setting [2], -1.15 under setting [3] and -1.42 (compound: thalidomide).
For FSCPICGRCFTQKGNLLRHIKL [46F_47S_49P_50I_52G_53R_54C_55F_67L_, Q9UKT9], the “log2 fold change of degron read counts” value reads like this: under setting [1], -0.773; under setting [2], -1.2; under setting [3], 0.835; (compound: thalidomide) -0.39.
Regarding FYCDQCGAFFTQKGNLLRHIKL [46F_47Y_49D_50Q_52G_53A_54F_55F_67L_, Q9UKT9], the “log2 fold change of degron read counts” value was -0.965 under setting [1], -1.17 under setting [2], -1.35 under setting [3] and -2.48 (compound: thalidomide).
For the sequence FLCEICGRIFTQKGNLLRHIKL [46F_47L_49E_50I_52G_53R_54I_55F_67L_, Q9UKT9], the “log2 fold change of degron read counts” value under setting [1] was -1.35, the “log2 fold change of degron read counts” value under setting [2] is -1.7, the “log2 fold change of degron read counts” value under setting [3] was -0.45 and the “log2 fold change of degron read counts” value (compound: thalidomide) is -0.0614.
In the case of FRCNQCGAVFTQKGNLLRHIKL [46F_47R_49N_50Q_52G_53A_54V_55F_67L_, Q9UKT9], the “log2 fold change of degron read counts” value under setting [1] is -2.12, the “log2 fold change of degron read counts” value under setting [2] was -2.1, the “log2 fold change of degron read counts” value under setting [3] is -1.19 and the “log2 fold change of degron read counts” value (compound: thalidomide) was -1.75.
The matching figures for FLCEICGRNFTQKGNLLRHIKL [46F_47L_49E_50I_52G_53R_54N_55F_67L_, Q9UKT9]: -2.29, -2.99, -1.84 and -0.409.
Take FVCNVCGAHFTQKGNLLRHIKL [46F_47V_49N_50V_52G_53A_54H_55F_67L_, Q9UKT9]: the “log2 fold change of degron read counts” value reads like this: under setting [1], -1.72; under setting [2], -0.867; under setting [3], 0.0144; (compound: thalidomide) -0.327.
The matching figures for FACPQCGAKFTQKGNLLRHIKL [46F_47A_49P_50Q_52G_53A_54K_55F_67L_, Q9UKT9]: 1.62, -1.34, -2.13 and -1.03.
The matching figures for FECPICGHAFTQKGNLLRHIKL [46F_47E_49P_50I_52G_53H_54A_55F_67L_, Q9UKT9]: -2.37, -2.63, -1.62 and -1.53.
Consider FSCNICGAGFTQKGNLLRHIKL [46F_47S_49N_50I_52G_53A_54G_55F_67L_, Q9UKT9], for which the “log2 fold change of degron read counts” value runs as follows: under setting [1], 1.15; under setting [2], 0.769; under setting [3], 0.918; (compound: thalidomide) 0.088.
The matching figures for FGCEICGATFTQKGNLLRHIKL [46F_47G_49E_50I_52G_53A_54T_55F_67L_, Q9UKT9]: 3.22, 2.59, 1.76 and 1.11.
The matching figures for FVCEICGATFTQKGNLLRHIKL [46F_47V_49E_50I_52G_53A_54T_55F_67L_, Q9UKT9]: 0.63, 1.64, 1.82 and 2.54.
Consider FWCEICGATFTQKGNLLRHIKL [46F_47W_49E_50I_52G_53A_54T_55F_67L_, Q9UKT9], for which the “log2 fold change of degron read counts” value reads like this: under setting [1], 3.05; under setting [2], 3.73; under setting [3], 1.97; (compound: thalidomide) 0.793.
